According to PubChem BioAssay (NCI):
This is part of a sample that, as a whole, favours compounds with a hit. Of some 79,000 tested, about 15% had one in any assay. Active and inactive are the calls of the source. Cut-off read from the data, not from the text of the source: active = growth inhibition above about 70%; inactive = the rest.

Legend:
[1] = NCI Yeast Anticancer Drug Screen. Data for the rad52 strain (AID 147);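 note: 0% = growth of vehicle-treated control cultures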; details: S. cerevisiae rad52 mutant growth inhibition, active compounds read high
How it was run: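 Inhibition of yeast growth, referenced to vehicle controls, was the measured output for a strain with defective DNA damage repair.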

[2] = NCI Yeast Anticancer Drug Screen. Data for the wt1 strain (AID 149);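 note: 0% = growth of vehicle-treated wt1 cultures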; details: S. cerevisiae wt1 strain (SPY 50644) growth inhibition, active compounds read high
How it was run: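 Vehicle-normalised growth inhibition; strain wt1; compound exposure.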

[3] = NCI Yeast Anticancer Drug Screen. Data for the rad50EPP+ strain (AID 151);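 note: 0% = growth of vehicle-treated control cultures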; details: S. cerevisiae rad50 mutant strain, active compounds read high
How it was run: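 Genetically defined yeast (rad50EPP+, DNA damage repair alteration) is grown with compound, and inhibition of growth is expressed relative to vehicle-treated controls.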

[4] = NCI Yeast Anticancer Drug Screen. Data for the mgt1 strain (AID 153); details: S. cerevisiae mgt1 mutant growth inhibition, active compounds read high
How it was run: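 In the mgt1 strain, test compounds were added and growth inhibition was determined relative to vehicle-treated controls.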

[5] = NCI Yeast Anticancer Drug Screen. Data for the rad50 strain (AID 155);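 note: 0% = growth of vehicle-only cultures of the same strain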; details: S. cerevisiae rad50 strain growth inhibition, active compounds read high
How it was run: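 A DNA repair-deficient yeast mutant serves as the test organism; compound-induced growth inhibition is calculated against vehicle-treated cells.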

[6] = NCI Yeast Anticancer Drug Screen. Data for the mec2-1 strain (AID 157); details: S. cerevisiae mec2-1 strain, active compounds read high
How it was run: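 Each compound was tested on mec2-1 yeast, a strain altered in DNA damage repair or cell cycle control. Growth inhibition is reported relative to vehicle.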

[7] = NCI Yeast Anticancer Drug Screen. Data for the rad14 strain (AID 159);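 note: 0% = growth of vehicle-treated control cultures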; details: S. cerevisiae rad14 strain growth inhibition, active compounds read high
How it was run: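 Vehicle-treated cultures served as the baseline for growth inhibition of a DNA repair-mutant yeast strain exposed to each compound.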

[8] = NCI Yeast Anticancer Drug Screen. Data for the sgs1 mgt1 strain (AID 161);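 note: 0% = growth of cultures given vehicle only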; details: S. cerevisiae sgs1 mgt1 strain, active compounds read high
How it was run: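 Genetically altered yeast, compound exposure, growth inhibition relative to vehicle.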

[9] = NCI Yeast Anticancer Drug Screen. Data for the CLN2oe strain (AID 163);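 note: 0% = growth of vehicle-only control cultures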; details: S. cerevisiae CLN2oe strain, active compounds read high
How it was run: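 First, the altered yeast strain was treated with each compound; second, its growth was measured; finally, inhibition was derived by comparison with vehicle controls.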

[10] = NCI Yeast Anticancer Drug Screen. Data for the cln2 rad14 strain (AID 165);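 note: 0% = growth equal to vehicle treated cultures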; details: S. cerevisiae cln2 rad14 strain, active compounds read high
How it was run: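 Test compounds were added to cln2 rad14 yeast cultures; inhibition of growth was then determined by comparison with vehicle treatment.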

[11] = NCI Yeast Anticancer Drug Screen. Data for the bub3 strain (AID 167); details: S. cerevisiae bub3 mutant strain, active compounds read high
How it was run: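 Inhibition values come from growth of compound-treated mutant yeast normalised to vehicle-treated controls.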

[12] = NCI Yeast Anticancer Drug Screen. Data for the wt2 strain (AID 169);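 note: 0% = growth of vehicle-treated yeast cultures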; details: S. cerevisiae wt2 strain growth inhibition, active compounds read high
How it was run: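 The panel's yeast strains carry defined changes in DNA repair or cell cycle genes. Each strain is grown with compound, and growth loss is scored relative to vehicle.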

[13] = NCI Yeast Anticancer Drug Screen. Data for the mlh1 strain (AID 171);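 note: 0% = growth of vehicle-treated control cultures of the same strain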; details: S. cerevisiae mlh1 strain growth inhibition, active compounds read high
How it was run: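 Inhibition values reflect reduced yeast growth in the presence of compound, referenced to vehicle controls, using a strain chosen for its alteration in DNA repair or cell cycle control.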

[14] = NCI Yeast Anticancer Drug Screen. Data for the sgs1 strain (AID 173);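 note: 0% = growth of vehicle-only control cultures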; details: S. cerevisiae sgs1 mutant, active compounds read high
How it was run: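 Vehicle-treated cultures served as reference for growth inhibition of a yeast strain altered in DNA damage repair or cell cycle control after compound exposure.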

[15] = NCI Yeast Anticancer Drug Screen. Data for the mlh1 rad18 strain (AID 175); details: S. cerevisiae mlh1 rad18 strain growth inhibition, active compounds read high
How it was run: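 Inhibition values reflect reduced growth of mutant yeast versus vehicle-treated controls following compound exposure; the mutations affect DNA damage repair.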

[16] = NCI Yeast Anticancer Drug Screen. Data for the rad18 strain (AID 177); details: S. cerevisiae rad18 mutant growth inhibition, active compounds read high
How it was run: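 Steps: expose repair-mutant yeast to compound; measure growth; express as inhibition relative to vehicle control.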

[17] = at 5.0 µM (retest, dose inferred, filed as 0.5)
[18] = at 50.0 µM (retest, dose inferred, filed as 5.0)

Measured: growth inhibition

COc1cc2c(c(OC)c1OC)-c1c(cc3c(c1OC)OCO3)CC(C)C(C)(O)C2OC(=O)c1ccccc1 (stereo unspecified)
active: [4]; at 100.0 µM 70% | [5]; at 50.0 µM 71.2% | [8]; at 50.0 µM 85.4% | [11]; at 50.0 µM 72.2% | [12]; at 100.0 µM 93% | [15]; at 50.0 µM 87.8%
inactive: [1]; at 1.2 µM -26% | [1]; at 3.7 µM -15% | [1]; at 11.0 µM -25% | [1]; at 33.0 µM -22% | [1]; at 100.0 µM 47% | [2]; at 1.2 µM -16% | [2]; at 3.7 µM -26% | [2]; at 11.0 µM -10% | [2]; at 33.0 µM 7% | [2]; at 100.0 µM 3% | [3]; at 1.2 µM -2% | [3]; at 3.7 µM -19% | [3]; at 11.0 µM -26% | [3]; at 33.0 µM -21% | [3]; at 100.0 µM 5% | [4]; at 1.2 µM -5% | [4]; at 3.7 µM -9% | [4]; at 11.0 µM -14% | [4]; at 33.0 µM -17% | [5]; at 1.2 µM -53% | [5]; at 3.7 µM -18% | [5]; [17] -3% | [5]; at 11.0 µM -25% | [5]; at 33.0 µM -17% | [5]; [18] 40% | [5]; at 100.0 µM 50% | [6]; at 1.2 µM -2% | [6]; at 3.7 µM 12% | [6]; [17] -8% | [6]; at 11.0 µM 16% | [6]; at 33.0 µM 12% | [6]; [18] 13% | [6]; at 50.0 µM 55.5% | [6]; at 100.0 µM 34% | [7]; at 1.2 µM 9% | [7]; at 3.7 µM 1% | [7]; at 11.0 µM -5% | [7]; at 33.0 µM -4% | [7]; at 100.0 µM 33% | [8]; [17] 19% | [8]; [18] 68% | [9]; at 1.2 µM 27% | [9]; at 3.7 µM 17% | [9]; at 11.0 µM 16% | [9]; at 33.0 µM 20% | [9]; at 100.0 µM 45% | [10]; [17] 10% | [10]; [18] 68% | [10]; at 50.0 µM 50.2% | [11]; at 1.2 µM -8% | [11]; at 3.7 µM 11% | [11]; [17] -2% | [11]; at 11.0 µM 10% | [11]; at 33.0 µM 22% | [11]; [18] 49% | [11]; at 100.0 µM 36% | [12]; at 1.2 µM -26% | [12]; at 3.7 µM -28% | [12]; at 11.0 µM -29% | [12]; at 33.0 µM 33% | [13]; at 1.2 µM -13% | [13]; at 3.7 µM -6% | [13]; at 11.0 µM -13% | [13]; at 33.0 µM -9% | [13]; at 100.0 µM 56% | [14]; at 1.2 µM -1% | [14]; at 3.7 µM -9% | [14]; at 11.0 µM 9% | [14]; at 33.0 µM -6% | [14]; at 100.0 µM 69% | [15]; [17] 3% | [15]; [18] 47% | [16]; at 1.2 µM -45% | [16]; at 3.7 µM -37% | [16]; at 11.0 µM -26% | [16]; at 33.0 µM -10% | [16]; at 100.0 µM 46%

O=Nc1cccnc1N=O
active: [1]; at 11.0 µM 86% | [1]; at 33.0 µM 98% | [1]; at 100.0 µM 98% | [2]; at 33.0 µM 99% | [2]; at 100.0 µM 99% | [3]; at 33.0 µM 97% | [3]; at 100.0 µM 98% | [4]; at 11.0 µM 79% | [4]; at 33.0 µM 99% | [4]; at 100.0 µM 99% | [5]; at 33.0 µM 98% | [5]; [18] 99% | [5]; at 50.0 µM 99.5% | [5]; at 100.0 µM 98% | [6]; at 11.0 µM 90% | [6]; at 33.0 µM 99% | [6]; [18] 99% | [6]; at 50.0 µM 99.4% | [6]; at 100.0 µM 99% | [7]; at 11.0 µM 99% | [7]; at 33.0 µM 99% | [7]; at 100.0 µM 99% | [8]; [17] 81% | [8]; [18] 99% | [8]; at 50.0 µM 99.3% | [9]; at 33.0 µM 99% | [9]; at 100.0 µM 98% | [10]; [18] 99% | [10]; at 50.0 µM 99.3% | [11]; [17] 76% | [11]; at 11.0 µM 86% | [11]; at 33.0 µM 98% | [11]; [18] 99% | [11]; at 50.0 µM 99.5% | [11]; at 100.0 µM 98% | [12]; at 33.0 µM 99% | [12]; at 100.0 µM 99% | [13]; at 11.0 µM 83% | [13]; at 33.0 µM 98% | [13]; at 100.0 µM 99% | [14]; at 11.0 µM 97% | [14]; at 33.0 µM 99% | [14]; at 100.0 µM 99% | [15]; [17] 94% | [15]; [18] 99% | [15]; at 50.0 µM 99.6% | [16]; at 3.7 µM 86% | [16]; at 11.0 µM 94% | [16]; at 33.0 µM 98% | [16]; at 100.0 µM 98%
inactive: [1]; at 1.2 µM 10% | [1]; at 3.7 µM 31% | [2]; at 1.2 µM 2% | [2]; at 3.7 µM 10% | [2]; at 11.0 µM 37% | [3]; at 1.2 µM -33% | [3]; at 3.7 µM 14% | [3]; at 11.0 µM 64% | [4]; at 1.2 µM 5% | [4]; at 3.7 µM 25% | [5]; at 1.2 µM 7% | [5]; at 3.7 µM 21% | [5]; [17] 66% | [5]; at 11.0 µM 52% | [6]; at 1.2 µM 7% | [6]; at 3.7 µM 28% | [6]; [17] 27% | [7]; at 1.2 µM 11% | [7]; at 3.7 µM 36% | [9]; at 1.2 µM 5% | [9]; at 3.7 µM 13% | [9]; at 11.0 µM 34% | [10]; [17] 19% | [11]; at 1.2 µM 9% | [11]; at 3.7 µM 31% | [12]; at 1.2 µM 2% | [12]; at 3.7 µM 16% | [12]; at 11.0 µM 59% | [13]; at 1.2 µM 5% | [13]; at 3.7 µM 21% | [14]; at 1.2 µM 18% | [14]; at 3.7 µM 63% | [16]; at 1.2 µM 35%
